From PubChem BioAssay

System: XIP peptide (Xip251-270) binding
Assay: small-molecule binders of XIP peptide, primary screen, biochemical, small-molecule microarray, fluorescence 635/667 nm, 0.1 µg/mL protein (AID 1182)
Settings: fluorescent protein binding, 635 nm, higher = more signal, called active from +8 up or from −8 down

Composite z-score, inactive:
Cc1cc(C)c(C(O)C2C=CC3C(=O)N(c4ccccc4)C(=O)C3N2Nc2ccccc2)c(C)c1 (centres undefined) 0.733
CC(C)NC(=O)[C@@]1(Cc2ccccc2I)c2ccccc2C(=O)N(Cc2ccccc2C(F)(F)F)[C@H]1c1ccc(CO)cc1 0.52
COc1ccc(CCNC(=O)[C@@H]2c3ccccc3C(=O)N(Cc3ccccc3)[C@H]2c2ccc(CO)cc2)cc1 1.09
COC(=O)C(CC#Cc1ccc2c(c1)[C@]1(C(=O)N2)[C@H](c2ccccc2OCCO)N2[C@H](c3ccccc3)[C@H](c3ccccc3)OC(=O)[C@H]2[C@@H]1C(=O)Nc1nc2ccccc2s1)C(=O)OC 1.32
C=CCN1C(=O)[C@@]2(O[C@@H](CCO)[C@H]([Si](C)(C)c3ccc(OC)cc3)[C@H]2C)c2cc(NC(=O)[C@H](C)O)ccc21 0.395
O=C(O)[C@]1(CCS(=O)(=O)c2ccccc2)N=C(c2ccc(OCCCO)cc2)O[C@@H]1c1ccccc1 0.744
CC1=C2[C@@H](CCc3ccccc3)OB(O)C[C@@H]2[C@@H]2C(=O)C=CC(=O)[C@@H]2C1 -0.387
CN(C)C(=O)[C@@]1(CCC(=O)OC(C)(C)C)COC(c2ccc(OCCCO)cc2)=N1 0.9
COCCOC(=O)N1C(=O)[C@@]2(c3cc(C#CCC(C(=O)OC)C(=O)OC)ccc31)[C@H](C(=O)N1CCCCCCC1)[C@H]1C(=O)O[C@H](c3ccccc3)[C@H](c3ccccc3)N1[C@@H]2c1ccc(O)cc1 0.825
